# Test results from PubChem BioAssay (NCATS).
# Inconclusive results are not listed. Activity calls are given as the source filed them. The call rests on the fitted dose curve; in most records, active means well fitted inhibition curve with a large enough effect; inconclusive means small, poorly fitted or top-dose-only effect, or effect the other way; inactive means flat fitted curve, though single readings scatter.
# Target: Ubiquitin carboxyl-terminal hydrolase 2 (Homo sapiens) (UniProt O75604)
# Sequence (O75604 whole entry, looked up): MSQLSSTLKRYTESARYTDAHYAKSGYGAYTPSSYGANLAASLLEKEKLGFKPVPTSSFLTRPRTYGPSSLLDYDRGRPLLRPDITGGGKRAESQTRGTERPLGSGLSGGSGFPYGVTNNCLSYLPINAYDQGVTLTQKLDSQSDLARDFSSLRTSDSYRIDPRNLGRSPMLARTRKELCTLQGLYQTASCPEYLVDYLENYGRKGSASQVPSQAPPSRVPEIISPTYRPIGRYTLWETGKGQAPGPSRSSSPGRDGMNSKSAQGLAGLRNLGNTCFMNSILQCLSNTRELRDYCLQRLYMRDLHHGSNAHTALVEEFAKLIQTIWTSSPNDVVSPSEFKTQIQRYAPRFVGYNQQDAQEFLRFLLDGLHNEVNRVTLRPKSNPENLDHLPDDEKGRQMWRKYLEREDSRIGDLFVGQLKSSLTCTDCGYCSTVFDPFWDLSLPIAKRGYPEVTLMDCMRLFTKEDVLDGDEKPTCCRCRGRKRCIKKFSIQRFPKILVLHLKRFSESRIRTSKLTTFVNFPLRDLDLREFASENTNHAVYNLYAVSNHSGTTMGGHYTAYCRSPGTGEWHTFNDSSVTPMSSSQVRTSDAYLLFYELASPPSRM
# Test: qHTS Validation Assay for Inhibitors of Ubiquitin-specific Protease USP2a Using CHOP2 as the Reporter (AID 463106);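 further: plate controls were DMSO for no effect and full inhibition by NEM for full effect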
# Details: USP2a cleavage of CHOP2 reporter, enzymatic; series mostly up to 38.3 µM; activity, negative = inhibition: at the top concentration
# Description: NIH Molecular Libraries Screening Centers Network [MLSCN]
# NIH Chemical Genomics Center [NCGC]
# PI Name: Nicholson, Ben. Progenra Inc, Malvern, PA
# Homeostasis of cellular proteins is maintained through a combination of synthesis and degradation. The pathway that accounts for the majority of protein degradation is the ubiquitin-proteasomal pathway. Ubiquitin (Ub) is highly conserved in all cells and the generation of a multi-Ub chain typically targets proteins for degradation by the proteasome. However, ubiquitination is highly reversible and dynamic. Deubiquitination, the reverse process, is catalyzed through the action of enzymes referred to as isopeptidases or deubiquitinating enzymes (DUBs). This group of enzymes is collectively responsible for maintaining adequate pools of free ubiquitin and regulating the ubiquitination status of cellular proteins. The class of DUBs referred to as the ubiquitin-specific proteases (USP) family functions endoproteolytically to cleave Ub chains from a wide range of protein substrates. USP2a deubiquitinates fatty acid synthase (FASN) which has recently been identified as an emerging oncology target. To identify inhibitors of USP2a a cell-free assay was employed.
# The reporter enzyme chosen is an enterokinase called CHOP2, which is activated when the Ub is cleaved by USP2. The free and now activated reporter can subsequently act on its reporter substrate. […] The assay was developed by Progenra, Inc. and has been licensed for sale by LifeSensors, Inc. as Ub-CHOP2-Reporter-Kit (#PR1101).
# NCGC Assay Protocol Summary:
# The assay buffer, prepared fresh at the day of the assay, contains 20mM Tris-HCl pH 8.0, 2mM CaCl2, 2mM beta-Mercaptoethanol, 0.05% CHAPS. 3ul of 20nM (10nM final) USP2 core, which is stored on ice, is dispensed into a medium-binding black solid Kalypsys 1,536 well plate using the Kalypsys dispenser. The assay plate is then pinned with 23nL compound with the Kalypsys pintool in columns 5-48. The controls are pinned as follows: column 1 two-fold dilutions of 2M NEM in duplicate; column 2 2M NEM (final concentration 38.2mM); column 3&4 DMSO. The assay plate is incubated at RT for 30min. Subsequently, 1.5uL of 100nM (25nM final) Ub-CHOP2 and 1.5uL of 100nM (25nM final) Reporter Substrate (both stored on ice and protected from light) were dispensed into the plate using the Kalypsys dispenser. Plates were read after 60min RT incubation on a ViewLux (Perkin Elmer) plate reader using the following wavelengths Ex 485nm /Em 531nm.
# Data were normalized to the to AC100 inhibition (NEM). Concentration-response curves were fitted to the normalized data and the concentration-response curves were then classified based on curve quality (r2), response magnitude and degree of measured activity. The time zero reading was used to flag fluorescence artifacts.
# Keywords: ubiquitination, deubiquitination, proteases, profluorescent, MLSMR, MLPCN, NIH Roadmap, qHTS, NCGC
row,SMILES,"activity, negative = inhibition"
1,CCOC(=O)C12CC1/C(=N/O)c1ccccc1O2 (stereo not given),0.337% (inactive)
2,CCCC(=O)NCCc1c2n(c3ccc(OC)cc13)CCCc1ccccc1-2,-2.23% (inactive)
3,COc1ccc(CCN(C)CCc2ccc(OC)c(OC)c2)cc1OC,-0.564% (inactive)
4,CC1=C(/C=C/C(C)=C/C=C/C(C)=C\C(=O)O)C(C)(C)CCC1,-0.616% (inactive)
5,CCCCCCC/C=C\CCCCCCCCC(=O)O,-4.35% (inactive)
6,Nc1nc2[nH]c(=O)cnc2c(=O)[nH]1,0.137% (inactive)
7,COc1ccc(CCn2nnnc2C2(c3ccc(C)cc3)CC2)cc1,-1.48% (inactive)
8,Cc1nc(N=Nc2ccc(C(=O)O)cc2)c(COP(=O)(O)O)c(C=O)c1O,-1.31% (inactive)
9,CCN(c1nc(N)c(C(=O)N=C(N)N)nc1Cl)C(C)C,0.291% (inactive)
10,NCCCCN,0.686% (inactive)
11,COc1cccc(OC)c1OCCNCC1CSc2ccccc2O1 (stereo not given),-1.45% (inactive)
12,CCSC(=N)N,-0.293% (inactive)
13,COc1ccc2c(c1)c(CC(=O)O)c(C)n2C(=O)c1ccccc1,-0.366% (inactive)
14,O=C(O)c1cccnc1C(=O)O,-7.6% (inactive)
15,CCCn1c(=O)c(C)cn2nc(N)nc12,1.18% (inactive)
16,C=CCn1c(=O)c2c(nc(-c3ccc(S(=O)(=O)O)cc3)n2C)n(C)c1=O,0.517% (inactive)
17,COc1cc(CC(=O)O)ccc1O,0.663% (inactive)
18,O=C(c1ccc2c(c1)OCCO2)N1CCCCC1,0.377% (inactive)
19,Cn1cc(C(F)(F)F)nc1-c1ccc(OCC(O)CNCCOc2ccc(O)c(C(N)=O)c2)cc1 (stereo not given),0.799% (inactive)
20,O=c1oc(Cl)c(Cl)c2ccccc12,1.04% (inactive)

row,SMILES,"activity, negative = inhibition"
1,CC(N)=NCCCC[C@@H](N)C(=O)O,2.54% (inactive)
2,COc1ccc(-c2ccc(N)[n+](CCCC(=O)O)n2)cc1,-1.34% (inactive)
3,CN(CC[C@@H](Oc1ccc(C(F)(F)F)cc1)c1ccccc1)CC(=O)O,3.64% (inactive)
4,Cc1ccccc1/C=C/C1=NCCN1,-0.258% (inactive)
5,CCC(=O)N1CCN(C(=O)c2ccccc2)CC1,1.23% (inactive)
6,NOCC(=O)O,-0.369% (inactive)
7,CCCCOC(=O)NS(=O)(=O)c1sc(CC(C)C)cc1-c1ccc(Cn2c(CC)nc3c(C)cc(C)nc32)cc1,-11.8% (inactive)
8,Nc1ncnc2c1ncn2C1CCCO1 (stereo not given),-1.02% (inactive)
9,COC(=O)C(N)Cc1ccc(Cl)cc1 (stereo not given),-1.18% (inactive)
10,NC1C=CC=C(C(=O)O)C1 (stereo not given),0.675% (inactive)
11,N[C@H]1CONC1=O,1.26% (inactive)
12,CN1Cc2sccc2C(c2ccc(O)c(O)c2)C1 (stereo not given),-0.475% (inactive)
13,CCN1C(=O)C=CC1=O,-0.509% (inactive)
14,Nc1ccc(CCNc2ncnc3c2ncn3C2OC(CO)C(O)C2O)cc1 (stereo not given),1.47% (inactive)
15,CCc1ccc2c(-c3cccc(Cl)c3)nc(=O)n(CC)c2n1,-0.772% (inactive)
16,CCCn1c(=O)c2[nH]c(-c3ccc(S(=O)(=O)O)cc3)nc2n(CCC)c1=O,0.661% (inactive)
17,Nc1nc2ccc(Cl)cc2c2nc(-c3ccco3)nn12,-2.35% (inactive)
18,N[C@@H](Cc1c[nH]c2ccccc12)C(=O)O,-0.708% (inactive)
19,NS(=O)(=O)c1cccc2c1c([N+](=O)[O-])cc1nc(O)c(O)nc12,1.72% (inactive)
20,Oc1ccc(Cn2cc[nH]c2=S)cc1,4.1% (inactive)
